Records with an inconclusive call do not appear. Where a structure was tested more than once in an assay, its records may differ in their call. Calls of active or inactive are those of the source. How the source made its calls: active means hit-call score of the fitted dose curve at least 0.9, where 1 is the maximum; inconclusive means response in the unintended direction; inactive means score below 0.9.

A short description of the assay: ACEA_ER_AUC_viability: ACEA Biosciences xCELLigence Real-Time Cell Analysis on Estrogen Receptor Agonism for Viability (AID 2283782).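 Further: hit means loss of impedance signal meaning reduced cell growth or viability.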 The method, boiled down:
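T-47D; phenol red-free RPMI1640 + 10% CS-FBS; 8 conc., 1:4 serial, max 100 uM final, ≤0.5% DMSO; n = 2; continuous exposure; impedance monitored to 80 h post-dose; AUC vs DMSO.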
Consider `OCC(F)(F)C(F)(F)C(F)(F)C(F)(F)C(F)(F)C(F)F`, for which the result was inactive. In the case of `O=C(O)C(F)(F)C(F)(F)C(F)(F)C(F)(F)C(F)(F)C(F)(F)C(F)(F)C(F)(F)C(F)(F)C(F)(F)C(F)(F)C(F)(F)C(F)(F)F`, the AC50 was 2.91 µM (active).

Turning to `c1ccc(-c2ccccc2-c2ccccc2)cc1`, the AC50 was 78.7 µM (active). Turning to `Nc1ccc([N+](=O)[O-])cc1O`, the compound was classed as inactive. `CCc1ccc(C(c2ccc(CC)cc2)C(Cl)Cl)cc1`: the compound was classed as inactive. Consider `FC(F)(F)C(F)(F)C(F)(F)CI`, for which the result was inactive. Take `FC(F)(F)C(F)(F)C(F)(F)C(F)(F)C(F)(F)C(F)(F)C(F)(F)I`: the compound was classed as inactive. The same measure, in the same setting: under `OCC(F)(F)C(F)(F)C(F)(F)F` stands “inactive”; under `C=C(C)C(=O)OCC(F)(F)C(F)(F)C(F)(F)F`, “inactive”. As to `CCN(CC)c1ccc2c(C)cc(=O)oc2c1`, the AC50 is 17.1 µM (active). `FC(F)(F)C(F)(F)C(F)(F)C(F)(F)C(F)(F)C(F)(F)CC1CO1` (stereo not given): the outcome was inactive. As for `Nc1ccc(S(=O)(=O)Nc2nccs2)cc1`, the concentration at half-maximal activity (AC50) is 26 µM (active) and the compound was called inactive. Take `O=C(O)C(F)(F)C(F)(F)C(F)(F)C(F)(F)C(F)(F)C(F)(F)C(F)(F)C(F)(F)C(F)(F)C(F)(F)C(F)(F)C(F)(F)F`: the AC50 is 19.3 µM (active). `CCCCCC=O`: the result was inactive.

`CC(C)=CCCC(C)CCOC(=O)C(C)C` (stereo not given): the half-maximal activity concentration (AC50) is 50 µM (active).

Regarding `O=C(O)C(F)(F)C(F)(F)F`, the compound was called inactive.

`O=C(O)C(F)(OC(F)(F)C(F)(OC(F)(F)C(F)(F)C(F)(F)F)C(F)(F)F)C(F)(F)F` (stereo not given): the call was inactive. As for `CCCCCCCCCCCCCCCC[N+](C)(C)Cc1ccccc1`, the AC50 was 3.4 µM (active). On to `FC1CC(F)(F)C(F)(F)C1(F)F` (stereo not given), for which the outcome was inactive. As for `CC(C)(C)C(=O)CC(=O)C(F)(F)C(F)(F)C(F)(F)F`, the result was inactive.

With `O=C(Cl)C(F)(F)C(F)(F)C(F)(F)C(F)(F)C(F)(F)C(F)(F)C(F)(F)C(F)(F)F`, the half-maximal activity concentration (AC50) was 127 µM (active). Regarding `O=S(=O)(O)C(F)(F)C(F)(F)C(F)(F)C(F)(F)C(F)(F)C(F)(F)C(F)(F)F`, the result was inactive. For the compound `O=C(O)C(F)(OC(F)(F)C(F)(OC(F)(F)C(F)(OC(F)(F)C(F)(F)C(F)(F)F)C(F)(F)F)C(F)(F)F)C(F)(F)F` (stereo not given), the result was inactive. With `COC(=O)CCC(F)(F)C(F)(F)C(F)(F)C(F)(F)F`, the compound was classed as inactive. Same read-out and setting: with `CS(C)(=O)=O` the entry was “inactive”. With `FC(F)(I)C(F)(F)C(F)(F)C(F)(F)I`, the AC50 was 129 µM (active). Consider `Oc1ccc(Nc2ccccc2)cc1`, for which the half-maximal activity concentration (AC50) is 25.4 µM (active).

In the case of `O=S(=O)(OCC(F)F)C(F)(F)F`, the compound was called inactive.

In the case of `C=C(C)C(=O)OCC(F)(F)C(F)(F)C(F)(F)C(F)(F)C(F)(F)C(F)(F)C(F)(F)F`, the result was inactive. For `O[Si](c1ccccc1)(c1ccccc1)c1ccccc1`, the AC50 was 196 µM (active).

With `CC/C=C\CCOC(=O)c1ccccc1`, the AC50 was 76.7 µM (active). With `C=CC(F)(F)C(F)(F)C(F)(F)C(F)(F)C(F)(F)C(F)(F)C(F)(F)C(F)(F)C=C`, the compound was classed as inactive.

`OCC(F)(F)C(F)(F)C(F)(F)C(F)F`: the compound was called inactive. `Cc1ccc(S(=O)(=O)OCC(F)(F)C(F)(F)C(F)(F)C(F)(F)C(F)(F)C(F)F)cc1`: the half-maximal activity concentration (AC50) is 0.00308 µM (active). On to `CCc1c(Br)c(Br)c(Br)c(Br)c1Br`, for which the call was inactive. For the compound `CC(C)(C)c1ccc(OC2CCCCC2O)cc1` (stereo not given), the call was inactive.

For `N=C(N)C(F)(F)C(F)(F)C(F)(F)C(F)(F)C(F)(F)C(F)(F)C(F)(F)F`, the half-maximal activity concentration (AC50) is 75 µM (active). On to `FC(F)(F)C(F)(F)C(F)(F)C(F)(F)C(F)(F)C(F)(F)C(F)(F)Br`, for which the compound was called inactive.

On to `O=C(O)C(F)(F)C(F)(F)C(F)F`, for which the compound was called inactive.

These data come from PubChem BioAssay (EPA / NIEHS).
